According to article PMC7819943, “Rice protein-binding microarrays: a tool to detect cis-acting elements near promoter regions in rice”:
Whole data set: some 68,000 sequences, median “fluorescence intensity (a.u.)” near 9,100, cut for the highest 2% near 16,000. This excerpt belongs to a sample that is enriched for the highest values.

These sequences were tested against OsWRKY34 (Oryza sativa, UniProt Q0JBA9 1-250) (assay: protein-binding microarray (RPBM); PBS, 2% BSA, 51.3 ng/ul salmon testes DNA, 50 uM zinc acetate, 200 nM TF, 25 C, 1 h; high values mean tight binding). Details: protein: recombinant; tags: N-terminal polyhistidine and DsRed monomer fusion (pET32a); label: CyDye5-dUTP incorporated in the synthesized complementary strand; 3' TTTTT single-stranded linker to array surface; dsDNA, one strand shown.
Summary of the method: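 Per-feature fluorescence intensity (arbitrary units), read on an Axon 4000B scanner, is the binding signal. Transcription factors carrying an N-terminal polyhistidine tag and DsRed fusion were expressed in E. coli BL21-CodonPlus and purified on Ni–NTA. A custom Agilent array, made double-stranded by primer extension with Cy5-dUTP and blocked with 2% BSA, was incubated with 200 nM protein in PBS, 2% BSA, salmon testes DNA and 50 µM zinc acetate at 25 °C for 1 h and then washed.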

OsWRKY34, sequence (Q0JBA9 entry or part of it): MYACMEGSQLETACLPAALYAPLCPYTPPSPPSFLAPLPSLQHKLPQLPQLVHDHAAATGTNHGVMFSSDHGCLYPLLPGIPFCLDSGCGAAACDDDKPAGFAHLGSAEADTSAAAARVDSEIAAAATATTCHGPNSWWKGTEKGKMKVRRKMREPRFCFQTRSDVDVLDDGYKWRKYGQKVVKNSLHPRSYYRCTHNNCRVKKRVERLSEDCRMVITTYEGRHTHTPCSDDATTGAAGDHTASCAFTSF

Sequence	binding signal
GCTTTGAACACTCATCTCCTCACCGTGTTTGTTAGAGCTCCGGAGTCACCTAGTGCAG	11200 fluorescence intensity (a.u.)
TCTCAATTGCACCTCATTTAATCCTCATTTTTCATCTTTTCGGAGTCACCTAGTGCAG	11800 fluorescence intensity (a.u.)
TTCCCTCCATATTTTAATGTATGACGCCGTTGACTTTTTACGGAGTCACCTAGTGCAG	17700 fluorescence intensity (a.u.)
GGAGAGGAGCGGGCGGGTTGGTGTTGGGAAGGGAGGGATGCGGAGTCACCTAGTGCAG	18200 fluorescence intensity (a.u.)
CGGCCGTCCGCCATCTGCAAAAGGTGTTTTTTCACATGCCCGGAGTCACCTAGTGCAG	8560 fluorescence intensity (a.u.)
ATTTGATGCCGTTGACTTTTTTAAATATGTTTAACCGTTCCGGAGTCACCTAGTGCAG	33000 fluorescence intensity (a.u.)
CATGTTGTTCTGTTTGATGTTGCCCACTACGGTCTTTAGTCGGAGTCACCTAGTGCAG	10900 fluorescence intensity (a.u.)
GTGGGTGGAGGAAGCGGATAGGGAGAGGGGTGTGGGGCGGCGGAGTCACCTAGTGCAG	16000 fluorescence intensity (a.u.)
GGGTTATGTTTCATTTGTATTATTTTCTTAATTCTTACACCGGAGTCACCTAGTGCAG	12700 fluorescence intensity (a.u.)
ACTTTTTTTCTCAATCTGTGCTCTTTCACGTGTTTGACTTCGGAGTCACCTAGTGCAG	11400 fluorescence intensity (a.u.)
CTTTTCCTGCTTGGTTCGTTACTCCTGTTTAATTATTATTCGGAGTCACCTAGTGCAG	14600 fluorescence intensity (a.u.)
CACACACACCGATCTTTTCATTCATTCTTTTCTTTCTTTTCGGAGTCACCTAGTGCAG	18700 fluorescence intensity (a.u.)
GGGTTTTGCTTTTGCTGTTGTCTTGGGCTTGGGCCTTTGCCGGAGTCACCTAGTGCAG	8660 fluorescence intensity (a.u.)
TCTCCGTTGTAATATGTTCTTTGTCCTCGATGTGTTTCCGCGGAGTCACCTAGTGCAG	11400 fluorescence intensity (a.u.)
ATACATATTTTTTTCTCTATTTCTGCCCAACATGTTTTTCCGGAGTCACCTAGTGCAG	8950 fluorescence intensity (a.u.)
CGCCTCCGCCTCCGTCGACTCCGCGCCTCCGCCGCCACCCCGGAGTCACCTAGTGCAG	15100 fluorescence intensity (a.u.)
ATTTTCCTTGTTTTGATGTTTTCTGGTTGGGGAAGGGTTACGGAGTCACCTAGTGCAG	24600 fluorescence intensity (a.u.)
TTTTTTTTTTATCCGTCCCTACTCCTCGCACCTTAAAAATCGGAGTCACCTAGTGCAG	10300 fluorescence intensity (a.u.)
CAGTCTCCTCTGATGCAGTCTCGTTCTCTGTTTCTTTTTGCGGAGTCACCTAGTGCAG	10600 fluorescence intensity (a.u.)
GCGAACCGCGAATACAATAGCCGGCGCCCCGCGCGTACACCGGAGTCACCTAGTGCAG	8070 fluorescence intensity (a.u.)
TTTTTACATCTTAGCCCCTTGCCGCTTTTGCGAATTTTGCCGGAGTCACCTAGTGCAG	9810 fluorescence intensity (a.u.)
ACTCACTTCAAAATTTTCACATCCTCTCTCATCATTTTTTCGGAGTCACCTAGTGCAG	11100 fluorescence intensity (a.u.)

Sequence	binding signal
CCACTTTAGATCCCAAATTATATATGGTCGAGTTCTTTTCCGGAGTCACCTAGTGCAG	9470 fluorescence intensity (a.u.)
AGTTATTTATTTTGTTGTGGTTTGTTTTATAGTTAAAGGTCGGAGTCACCTAGTGCAG	10100 fluorescence intensity (a.u.)
ACTGCCTTACCTGTTCATCTTCCAAACTGATTTGGTTTGTCGGAGTCACCTAGTGCAG	9370 fluorescence intensity (a.u.)
GATCCGCTCGCCCCGCCGCGCCGCCGACCATCGCCATCGCCGGAGTCACCTAGTGCAG	8410 fluorescence intensity (a.u.)
ATTTGGGGTTTGGATACTTGAACTTTATTTTGACTTCTGACGGAGTCACCTAGTGCAG	14000 fluorescence intensity (a.u.)
CATGCCAATCATAAATAATGACATATTGGTTGACTTTTTGCGGAGTCACCTAGTGCAG	11000 fluorescence intensity (a.u.)
CACATTGCGTCTTGTAGTCTGTATTGTAGCTGACTATATACGGAGTCACCTAGTGCAG	8820 fluorescence intensity (a.u.)
ACAGCCTATATACACTACTCACTCCGTCTCAGAATATAAGCGGAGTCACCTAGTGCAG	8900 fluorescence intensity (a.u.)
GGTATTGTTGATACTTTCAGTTTTCGCATTTGTTCGCTTCCGGAGTCACCTAGTGCAG	9230 fluorescence intensity (a.u.)
GTTTATTGTATTTGGAGTAAGTGATTGTAACTTTTTTTTACGGAGTCACCTAGTGCAG	9200 fluorescence intensity (a.u.)
CCCACACCACCTCGCCCAATTAAACCCTCACCCATTCTTTCGGAGTCACCTAGTGCAG	9140 fluorescence intensity (a.u.)
AGCGCGTCGCTTTCTTTCTTTCTTTCAGTTTTTTTTTTCCCGGAGTCACCTAGTGCAG	10500 fluorescence intensity (a.u.)
TACCTCTCTTCTCTTCTCCAATCTCTATCTATGTCTTCTTCGGAGTCACCTAGTGCAG	8640 fluorescence intensity (a.u.)
CACGCCATTAAGCTTTTTTTATATACATATAGTCAATGTTCGGAGTCACCTAGTGCAG	9130 fluorescence intensity (a.u.)
CGTGTTGGGGTTCTCTTCCTGCTGCTTTGGCCACCTGGGACGGAGTCACCTAGTGCAG	12500 fluorescence intensity (a.u.)
GCTATCTCCATCGTCTCTTTCCTTGACCACAGCGGCAATGCGGAGTCACCTAGTGCAG	9860 fluorescence intensity (a.u.)
TACTCCCTTCTTCCTTAGATGTTTGACACCGTTGACTTTTCGGAGTCACCTAGTGCAG	16900 fluorescence intensity (a.u.)
TTCTCTTGCTTCCTTTTTGGTCATTTGAGATAGCTTTATCCGGAGTCACCTAGTGCAG	10300 fluorescence intensity (a.u.)
CTAGCTTTGAGGTGGAGGTGGTGGTGGAGGAGGAGGAGGACGGAGTCACCTAGTGCAG	12600 fluorescence intensity (a.u.)
CCGCTGTCGTCGTCTCGTCTCTGTGTGTGTGTCTCCATCACGGAGTCACCTAGTGCAG	8280 fluorescence intensity (a.u.)
GTTTGAGGGTTTTTTGTTGGTTTAGAATCATCTTTTTCTTCGGAGTCACCTAGTGCAG	9210 fluorescence intensity (a.u.)
ATGCTTGCCTTCTTCTTATTCTCCTTCCCTATGGTCTTCTCGGAGTCACCTAGTGCAG	8770 fluorescence intensity (a.u.)
